In all, about 1,800 sequences were measured (“median log2 fold change of GCK-ALFA target abundance (FLAG IP / Myc IP barcode read proportion)”: median about 0.14, lowest 2% from about -0.84 on). This is one part of a sample in which the lowest values are shown more often than they occur.

The labels stand for the following.
T1: TRAF2, Q12933
T1 chain: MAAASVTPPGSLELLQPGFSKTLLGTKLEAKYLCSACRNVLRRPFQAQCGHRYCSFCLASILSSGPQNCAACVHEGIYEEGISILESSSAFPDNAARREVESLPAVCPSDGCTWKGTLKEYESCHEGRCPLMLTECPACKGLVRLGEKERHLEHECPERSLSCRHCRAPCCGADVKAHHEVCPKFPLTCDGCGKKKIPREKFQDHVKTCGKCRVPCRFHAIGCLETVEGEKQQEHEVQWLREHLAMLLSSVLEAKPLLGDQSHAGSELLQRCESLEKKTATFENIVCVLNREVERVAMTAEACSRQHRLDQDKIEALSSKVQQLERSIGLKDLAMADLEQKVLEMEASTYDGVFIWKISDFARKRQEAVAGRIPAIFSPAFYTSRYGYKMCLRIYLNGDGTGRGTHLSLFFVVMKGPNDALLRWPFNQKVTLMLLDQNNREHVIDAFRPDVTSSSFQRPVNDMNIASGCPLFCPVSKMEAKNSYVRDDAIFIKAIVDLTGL

B1: traf2_out_13_95_1154 (protein)
chain: SKELAEKIMEIADKMLDKSKEILKELLEIAKKKGKLEEEVQEALYLAETRSINEAIHKLKELAKKYPEFKEELEKAIKELEELKREAGKEVAKLIKEEKE
B2: traf2_out_13_95_1105 (protein)
chain: SAETAEKIMEVADEMLEKSEKLLEELLKIAKEKGKLVEEVQEALDLARYRSINEAIHKLKELAKKYPEFKEEFEATIKELEELKREAGRKVAEILKEEKE
B3: traf2_out_13_95_1160 (protein)
chain: SKELAKKIMEIADEMLDESEKILEELLKIAKEKGKLEKEVQEALDLARYRSINEAIHKLEELAKKYPEFKEEFEKAIKKLKELKREAGKKVAKLIKEEEE
B4: traf2_out_17_162_1603 (protein)
chain: SSLEKKKEELLKKKEELKEELKRLTEKLKNIEKLSKEELSDLLVEASEKKREALEALEKIEELKDELDPEEYEKLSTEFEELAEEFQRIANKFYKELEKK
B5: traf2_out_6_156_2407 (protein)
chain: MVEEIFEEAMKEIKELIKKLSEASEEKKISYISKIAGTFYRALQRLREAGASVEELEEFIKRMMEKIKEWLDEEGLPEDIKNLILSSLKAVGDVALEEAK
B6: traf2_out_17_162_1641 (protein)
chain: SAAEELRKRLLEELERLEKELKELEEKSKKIDEYTKEELSDLIVEASEARRRARELIEEVDRNRSLLDPEEYEELKKRLEEIAERLNRIAQKFYDKYLEL
B7: traf2_out_17_162_1479 (protein)
chain: MSIEEKVERLERELEELEEEARRLREELERLEEKSKEEITDLLVEVSEARRRALELAEEFEELAPEIGEEKARELADRAREIAEELQRIANEIYKELEKK
B8: traf2_out_17_60_1760 (protein)
chain: GPEERKKELAEEARRKIEEARRLVEEVRKKLEAGTLTADEAMDYLVELSEKRRELRRLAEELRAEGPEFEPLIEELERAIEEVERTMNEVGKELERLLAA
B9: traf2_out_6_3_2512 (protein)
chain: EEEEERKRNEEALEEAAEMSLETIKIAAETTLKELEKAVEDPNATETDFLAYKSSLNLLLEIMKKHAEKHPEEKEEAEKFIEEMKKKLEELEKEWKKKRA
B10: traf2_out_20_3_2213 (protein)
chain: DELVAAVREQLAKIRELLEQARPRLAPEDYARLNALLARAEEALETDPSDALVALSELRRALLELAERARAAGDEELAKLLEEAAEAANKAANLVMQLLE
B11: traf2_out_17_162_1579 (protein)
chain: SELEEKLKELEEKLKELEKELKRFKEELKNLENKSKEELTDLLVEVSEARREALQLAEELKKLEKEIGEEKAKELIEKAEEIAEEFQRIANEIYKELLKK
B12: traf2_out_6_156_2416 (protein)
chain: MVEEILKEALEKVKELIKELAKAPESKKIQYISKIAGTAYRALQKLREAGASLEEIEEFAKRFLEETKKLAKEAGLPEDTINLLLSALQAVFDVAIAEAK
B13: traf2_out_6_3_2523 (protein)
chain: SEESLREDARRVLEGMGITTAEQLRRLVRAEVNAVRRLVSRPDTDEADLAGAESVLALAEAVVDVAAEELPDLTEEQVAELRALIEEARKLVEEKRAELA
B14: traf2_out_17_178_1720 (protein)
chain: SKEEYRKKISELTDKLIDLAEAAAARLLALARAEGTLSPEELAALEAARRRGSPNDTLALMRRVAPRLRSAAEAEALLADFEAQSKALAKEIAELYEKYE
B15: traf2_out_13_95_1096 (protein)
chain: SKELAEKIMEIADKMLDEVEKLLEELLKEAKKAGKLEEEVTEALNLARYRSINEAIHLLEELAKKHPEFKELYEKTIKEIKEIIKEAGKEVAKLIKEEKE
B16: traf2_out_13_95_1103 (protein)
chain: SEETAKKIMEVADKMLDKVEELLEKLLEKAKKAGKLEEEIEKALHLARYQSINEAIHLLKELAKKYPEFKEELEETIKEIEALRKQAGKEVAKIIKEEKE
B17: traf2_out_6_3_2524 (protein)
chain: SEESLRADARKILEGMGITTAEQLRTLVTAEVNAVRQLVSRPDTDRADLAGARSVLALSRAIVDVAAETLPDLTPEQVAALRALIAAAEELIAAREAELA
B18: traf2_out_16_104_1376 (protein)
chain: SAATDAAFQAIIARLEAIAERAQRLANELMKLYEKASPEEKEKISDALVEVSELRRRALAAAEAVRQAQAAGGDLAEAQATLAELEARLAEAEARVEELK
B19: traf2_out_11_169_872 (protein)
chain: KEAEKNRKLNDFALELNDEAKEKLKEFALKLAKELGLDVEEVKKIFEENKNKSLSAVAAALIKYFKEKGKEDAAAKIEKKYEELKEEINKKTSEKIKELE
B20: traf2_out_3_89_2287 (protein)
chain: SEEREKKIEELRRIIDRYLKGFEKSARRVAKEMLEEGYSLDTLEGVLNASKTALVEEIRRLAKERGLSEEDIKELVEEATKRLDEIVDKILEEAKKARAE
B21: traf2_out_19_16_1983 (protein)
chain: AEEEAERLLAEMRRHLDEALRLAEETVANLDKLSRDELMDRLVEISELVRRAQEALQRALELLADDPERRAAIRAEYDERLDRINRLMTKIVDRLLELLK
B22: traf2_out_11_79_931 (protein)
chain: SEKRKELEELIKKALKLVEELIKKLKEGNISEEEFAKTIEEILELLQRAMQLALELGLSDVLVLLSEARRHVLLSRTRNLEELEKAAKYLKEALKELEKE
B23: traf2_out_18_167_1826 (protein)
chain: SEEAEKKINELRDKLIEYSEIRRLALAAIEALRTDPAAAEAALAAVIAALEKVPEFRPDAERLKALPREELPAALEEIAERAQRKMNEIYKEIEEIKKKA
B24: traf2_out_6_3_2531 (protein)
chain: DRESLLADARKVLENMGITTAAELQRLVEAEVRAIRQLISRPDVDRADLAGARSVIALARAMVEVAAETLPDFTPEQQARLQALLAEAEELVRRREEELA
B25: traf2_out_20_3_2095 (protein)
chain: EELEKELEKALKEAAKLIKKAIALADPETAARLEALLKRLKAAEKLPLEDRLVALSAVRRELLALAEEARAAGREELAKLLEEAAEEVNRAMNLAYKIIE
B26: traf2_out_9_17_2611 (protein)
chain: SAEEEELKERLLEAIEEVLKELVEKGYITEEEAEEILKKVKELIEKGASPDEIIAEFLGMIASILLTKSNLSLPEANKIVGEAYRRLQERLEKIEKELAE
B27: traf2_out_16_104_1406 (protein)
chain: AAATQAAFDAIIAELNKIAEELGKIANKIYKKMETASPELKEKLTDALVDASELRRQALEAAVAAAQARATGGDLAAAQATLAELKKKAEEVKKKAEELF
B28: traf2_out_14_149_1255 (protein)
chain: SETEKKRKALEEARALMEEIAAILEAALAAGSTEVDRERLRALVEEARAILREQGFVLGHLLAIEEMLATTEEFTLADIEALLAEVRRAAESLAVLAEML
B29: traf2_out_6_3_2517 (protein)
chain: MEESIRKDARTVLENMGITTVEQLKKLVEANVNAVKKLVSRKDVDRADLAAANSVLNLTRAMVEVAAETLPDLTEEDVKEMNALIDEARELIEKKKKELE

The target of the experiment is T1, TRAF2, Q12933. Briefly: median log2 fold change of GCK-ALFA target abundance (FLAG IP / Myc IP barcode read proportion) (log2 ratio); each designed protein is fused to an ALFA-tag nanobody in HEK293 cells to bring the named protein to FLAG-tagged glucokinase (GCK); Myc marks an untargeted standard; higher = target protein stabilised (more abundant). The following applies: target protein: 3xFLAG-MCP-GCK-ALFA reporter; HEK293 landing pad (RPLP). Summed up: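 An ALFA-nanobody-fused binder library was recombined into HEK293 landing-pad cells and induced with 2 μg mL^−1 doxycycline. Cells were transfected with a plasmid expressing a FLAG-tagged target and a Myc-tagged standard. After 48 h, lysates underwent anti-FLAG and anti-Myc immunoprecipitation, and circular RNA barcodes were reverse transcribed, amplified and sequenced. Target abundance is the per-binder median log2 ratio of FLAG to Myc barcode read proportions. Barcodes needed ≥10^−7 proportion in both replicates, binders ≥3 barcodes per replicate, and a 10^−6 pseudocount was added; the two replicates were pooled.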
Consider B1, for which the “median log2 fold change” value was -0.148.
Then B2, with -0.477; and B3, with -1.21; and B4, with 0.253.
Then B5, with 0.175.
As for B6, the “median log2 fold change” value was determined as 0.177.
The figure for B7 is 0.0731.
The figure for B8 is 0.112; for B9 it is 0.417.
For the molecule B10, the “median log2 fold change” value came to 0.129.
The figure for B11 is 0.462; for B12 it is -0.0768; for B13 it is -0.222.
On to B14, for which the “median log2 fold change” value worked out at 0.2.
Then B15, with -0.702; and B16, with -1.3.
Then B17, with -0.125; and B18, with 0.417.
Then B19, with 0.289.
On to B20, for which the “median log2 fold change” value is -0.239.
The figure for B21 is -0.215; for B22 it is 0.265; for B23 it is 0.154.
B24: the “median log2 fold change” value was -0.925.
Then B25, with -0.0878.
Then B26, with 0.0354; and B27, with 0.196.
Then B28, with -0.105; and B29, with -1.1.

The values are drawn from the supplement of paper PMC12632987.
